Screens from PubChem BioAssay.
Mtb UGM inh = inhibitors of M. tuberculosis UDP-galactopyranose mutase; P9WIQ1; purified UGM, fluorescence polarization probe displacement; inhibition, % at 10 µM; actives 0.06% (n = 320,000); in the data active = inhibition above about 10%, passing the limit was not always enough; inconclusive = no clear call, values can overlap the other calls
FBA Mtb inh = inhibitors of M. tuberculosis fructose-bisphosphate aldolase | P9WQA3 | purified M. tuberculosis FBA, fluorescence read-out | inhibition, % at 1 µM | actives 2.3% (n = 360,000) | AID 588726
GDH-TPI counter-1 = GDH-TPI coupled enzyme inhibition counter-screen; GDH-TPI coupled enzyme counterscreen, NADH absorbance; inhibition, % at 4.8 µM; actives 1.2% (n = 360,000); AID 588335; in the data active = inhibition above about 30%
Mtb betalactam = beta-lactam sensitization of Mtb H37Rv. AID 434955. M. tuberculosis H37Rv growth with meropenem, percent inhibition. inhibition, % at 25 µM. actives 0.27% (n = 330,000); call rule not given here;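 note: growth measured after seven days incubation then overnight dye step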
Rv3671c inh = inhibits the M. tuberculosis serine protease Rv3671c. P9WHR9. inhibition, % at 5.96 µM. AID 2606. actives 0.048% (n = 320,000); in the data active = inhibition above about 38%;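 note: extracellular domain of Rv3671c used as enzyme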
Target sequence (P9WHR9 whole entry, looked up, the tested form may be a part): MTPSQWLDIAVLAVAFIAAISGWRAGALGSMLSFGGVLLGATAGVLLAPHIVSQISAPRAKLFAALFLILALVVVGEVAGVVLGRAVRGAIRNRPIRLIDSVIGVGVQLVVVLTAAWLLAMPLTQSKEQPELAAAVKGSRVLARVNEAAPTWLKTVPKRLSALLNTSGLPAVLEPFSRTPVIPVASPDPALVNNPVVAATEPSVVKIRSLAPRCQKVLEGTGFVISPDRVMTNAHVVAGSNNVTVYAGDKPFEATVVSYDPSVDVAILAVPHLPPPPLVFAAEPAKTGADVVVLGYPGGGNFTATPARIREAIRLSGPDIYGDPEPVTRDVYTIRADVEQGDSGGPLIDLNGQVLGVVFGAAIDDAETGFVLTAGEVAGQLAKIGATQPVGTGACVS
Mtb FBA confirm = confirmation of M. tuberculosis fructose-bisphosphate aldolase inhibitors | shares compounds with FBA Mtb inh | purified M. tuberculosis FBA, fluorescence read-out | inhibition, % at 1 µM | actives 78% (n = 5,600) | AID 651616
GDH-TPI counter-2 = counter-screen for M. tuberculosis FBA inhibitors: GDH-TPI coupled enzyme inhibition; GDH-TPI coupled enzyme counterscreen, fluorescence; actives 81% (n = 5,600); AID 652141; shares compounds with FBA Mtb inh; inhibition, % at 1 µM; in the data active = inhibition above about 10%
Of the large screens only hits and unclear results are named; the others gave an inactive call (follow-up assays come after a bar, where shown). Shown are actives, neighbours in structure and some others; about 3.5% of the full set was active somewhere. Cut-off read from the data, not from the text of the source, unless noted: active = inhibition above about 27%; inactive = the rest.

CCCCCCc1cc2cc(C(=O)OCC)c(=O)oc2cc1O	FBA Mtb inh 43.7 | Mtb FBA confirm 136.1 | GDH-TPI counter-2 97.0
CNc1cncc(-c2cc(OC)c(OC)c(OC)c2)n1	FBA Mtb inh 96 (no result: Mtb UGM inh, Mtb betalactam, Rv3671c inh) | Mtb FBA confirm active | GDH-TPI counter-2 active
O=c1c(-c2ccccc2)c(O)c2ccccc2n1-c1ccccc1	FBA Mtb inh 32 | Mtb FBA confirm 87 | GDH-TPI counter-2 73
COc1ccc(/C=N/NC(=S)Nc2cccc(C(=O)O)c2)cc1	none
CC1CCCC(C)N1C(=O)COC(=O)c1cccnc1Cl (stereo not given)	none
O=Cc1cc(-c2ccccc2)[nH]c1-c1ccccc1	none
COc1ccc(CCn2c(N)c(C(=O)NCc3ccco3)c3nc4ccccc4nc32)cc1OC	none
CCCC(=O)Nc1ccc(-c2nc3ncccc3o2)cc1	FBA Mtb inh 86.8 (no result: Rv3671c inh) | Mtb FBA confirm inactive | GDH-TPI counter-2 16.8
N#Cc1nc(-c2ccccc2Cl)oc1N1CCN(C(=O)c2ccco2)CC1	Mtb betalactam inconclusive
O=c1[nH]c2ccccc2nc1/C=C/c1ccc(F)cc1	none
Cc1cc(-c2nc3ncccc3o2)ccc1NC(=S)NC(=O)c1ccco1	FBA Mtb inh 32.9 | Mtb FBA confirm 39.4 | GDH-TPI counter-2 32.2
COc1ccc2nc3oc(C(=O)NCc4cccs4)cc3cc2c1	FBA Mtb inh 32 | Mtb FBA confirm inactive | GDH-TPI counter-2 inactive
Cc1ccc2nc(-c3ccc(NC(=O)CN4C(=O)c5ccccc5C4=O)cc3)sc2c1	FBA Mtb inh 34.2 | Mtb FBA confirm inactive | GDH-TPI counter-2 inactive
Cc1ccc(C(O)c2ncc(-c3cccc4ccccc34)[nH]2)c(C)c1 (stereo not given)	FBA Mtb inh 39 (no result: Mtb UGM inh, Mtb betalactam, Rv3671c inh) | Mtb FBA confirm active | GDH-TPI counter-2 active
O=c1cc(-c2ccco2)oc2ccccc12	FBA Mtb inh 86 (no result: Mtb UGM inh, Mtb betalactam, Rv3671c inh) | Mtb FBA confirm inactive | GDH-TPI counter-2 inactive
Nc1nc2c(c(=O)[nH]1)CN(Cc1ccccc1)CC2	FBA Mtb inh 53 | Mtb FBA confirm 108 | GDH-TPI counter-2 99
Cc1cc2ccccc2c(=O)n1CC(=O)NCc1ccco1	none
Cc1ccc(CNC(=O)C2C3C=CC4(CN(Cc5cccnc5)C(=O)C24)O3)cc1 (stereo not given)	FBA Mtb inh 67.9 | Mtb FBA confirm inactive | GDH-TPI counter-2 inactive
CC1Oc2ccccc2C=C1/C=N/NC(=O)c1ccccc1 (stereo not given)	none
CCc1cc(C(=O)N2CCN(C(=O)c3ccco3)CC2)sc1C	none
Cn1cccc1/C=N\NC(=O)Cc1ccc(Br)c2ccccc12	none
COc1ccc(C(=O)c2c[nH]c(C(=O)NCCCn3ccnc3)c2)cc1	none
NS(=O)(=O)c1ccc(NC(=O)COC(=O)COc2ccc3ccccc3c2)cc1	FBA Mtb inh 42 | Mtb FBA confirm 55 | GDH-TPI counter-2 37
Cc1ccc(/C=C\c2nccc3c2[nH]c2ccccc23)cc1	FBA Mtb inh 86 | Mtb FBA confirm 174 | GDH-TPI counter-2 135
Cc1ccc(OCc2nc(C#N)c(NCc3ccco3)o2)cc1	none
N#Cc1nc(-c2ccc(F)cc2)oc1NCc1ccccc1	FBA Mtb inh 81 | Mtb FBA confirm 165 | GDH-TPI counter-2 120
N#C/C(=C\c1ccc(O)cc1)C(=O)NCc1ccccc1	none
CC(=O)c1cccc(OC(=O)C2=CC=CN3CCS(=O)(=O)N=C23)c1	FBA Mtb inh 44 | Mtb FBA confirm 146 | GDH-TPI counter-2 152
COC(=O)c1c(C)n(-c2ccc(OC)cc2)c2ccc(O)cc12	none
O=C(CSc1nnnn1-c1ccc2c(c1)OCCO2)N1CCN(C(=O)c2ccco2)CC1	none
CCOC(=O)c1c(C)n(-c2ccc(F)cc2)c2ccc(O)cc12	FBA Mtb inh 35 | Mtb FBA confirm 44 | GDH-TPI counter-2 24
C=C(C)CN(CC)C(=O)CN1C(=O)NC2(CCCc3ccccc32)C1=O (stereo not given)	FBA Mtb inh 62.9 | Mtb FBA confirm 100.7 | GDH-TPI counter-2 85.4
COc1ccc(CCN2CC(C(=O)Nc3cc(F)ccc3F)CC2=O)cc1OC (stereo not given)	none
COc1ccc2[nH]c(C(=O)O)c(CCNC(C)=O)c2c1	FBA Mtb inh 49.4 | Mtb FBA confirm 125.2 | GDH-TPI counter-2 106.4
CCCCCCSc1cccc(-c2nc3ccccn3c2NCc2ccccc2)c1	FBA Mtb inh 41.9 | Mtb FBA confirm 101.3 | GDH-TPI counter-2 66.4
COc1ccc(C(=O)NN/C(=N/S(=O)(=O)c2ccc(C)cc2)c2ccccc2)cc1	FBA Mtb inh 58.6 | Mtb FBA confirm active | GDH-TPI counter-2 active
Cc1ccc(CN2C(=O)CCC2C(=O)NCc2ccccc2Cl)cc1 (stereo not given)	none
CCn1c(SCc2ccccc2Cl)nc2nc3c(cc2c1=O)CCCC3	FBA Mtb inh 28 (no result: Mtb UGM inh, Mtb betalactam, Rv3671c inh) | Mtb FBA confirm 85 | GDH-TPI counter-2 61
COc1ccc2oc(C(F)(F)C(F)F)cc(=O)c2c1	FBA Mtb inh 43 | Mtb FBA confirm 75 | GDH-TPI counter-2 52
Cc1ccc2cc3cc(C(=O)NCCCN4CCc5ccccc5C4)oc3nc2c1	FBA Mtb inh 70, GDH-TPI counter-1 35 | Mtb FBA confirm 184 | GDH-TPI counter-2 134
O=S(=O)(Cc1ccccc1)N1CCN(C2Cc3ccccc3C2)CC1	FBA Mtb inh 29 | Mtb FBA confirm active | GDH-TPI counter-2 active
N=c1c(C(=O)NCc2ccco2)cc2c(=O)n3ccccc3nc2n1Cc1ccc(Cl)cc1	FBA Mtb inh 44 | Mtb FBA confirm 113 | GDH-TPI counter-2 87
CC(C)(C)NC(=O)NCC1CCCC1NC(=O)NC(C)(C)C (stereo not given)	none
CCc1ccc2nc3nc(C)cc(C)c3c(N)c2c1	FBA Mtb inh 34 | Mtb FBA confirm 103 | GDH-TPI counter-2 77
CCCc1nnc(NC(=O)C(=O)NCCN(CC)CC)s1	none (no result: Mtb UGM inh, Mtb betalactam, Rv3671c inh)
Cc1cccc(-c2cc3nc(-c4ccccc4)cc(N4CCC5(CC4)OCCO5)n3n2)c1	none
COc1cc(CNc2ccc(CNc3ncn[nH]3)cc2)ccc1OCc1ccccc1	none
O=S1(=O)CC/C(=N/Nc2ccc(C(F)(F)F)cn2)c2cc(F)ccc21	none
OC(c1cccc(Cl)c1)c1ncc(-c2cccc3ccccc23)[nH]1 (stereo not given)	FBA Mtb inh 37 (no result: Mtb UGM inh, Mtb betalactam, Rv3671c inh) | Mtb FBA confirm 146 | GDH-TPI counter-2 103
CCCCN(CC)CCCNC(=O)c1cn(C)c2ccc(S(=O)(=O)N(C)C3CCCCC3)cc2c1=O	none
CCN(CC)CCn1c2ccccc2c2cnc(N)c(C#N)c21	FBA Mtb inh 29 | Mtb FBA confirm active | GDH-TPI counter-2 180
CCOC(=O)N1CCC(NC(=O)c2ccc3c(c2)N=C(C)c2ccccc2S3)CC1	none
COc1ccc2[nH]c(=O)c(C(=O)O)cc2c1	FBA Mtb inh 52.6 | Mtb FBA confirm 65.5 | GDH-TPI counter-2 61.0
c1csc(C2Nc3ccccc3-c3nc4ccccc4n32)c1 (stereo not given)	FBA Mtb inh 57.5, Mtb betalactam inconclusive | Mtb FBA confirm 137.7 | GDH-TPI counter-2 97.0
